Screening data as filed in PubChem BioAssay.
USP28 block – inhibitors of human USP28 deubiquitinase; Q96RU2; purified USP28, Ub-rhodamine cleavage fluorescence, 30 min; inhibition, % at 25 µM; 3% of 47,000 active; AID 1645857
Target sequence (Q96RU2 whole entry, looked up): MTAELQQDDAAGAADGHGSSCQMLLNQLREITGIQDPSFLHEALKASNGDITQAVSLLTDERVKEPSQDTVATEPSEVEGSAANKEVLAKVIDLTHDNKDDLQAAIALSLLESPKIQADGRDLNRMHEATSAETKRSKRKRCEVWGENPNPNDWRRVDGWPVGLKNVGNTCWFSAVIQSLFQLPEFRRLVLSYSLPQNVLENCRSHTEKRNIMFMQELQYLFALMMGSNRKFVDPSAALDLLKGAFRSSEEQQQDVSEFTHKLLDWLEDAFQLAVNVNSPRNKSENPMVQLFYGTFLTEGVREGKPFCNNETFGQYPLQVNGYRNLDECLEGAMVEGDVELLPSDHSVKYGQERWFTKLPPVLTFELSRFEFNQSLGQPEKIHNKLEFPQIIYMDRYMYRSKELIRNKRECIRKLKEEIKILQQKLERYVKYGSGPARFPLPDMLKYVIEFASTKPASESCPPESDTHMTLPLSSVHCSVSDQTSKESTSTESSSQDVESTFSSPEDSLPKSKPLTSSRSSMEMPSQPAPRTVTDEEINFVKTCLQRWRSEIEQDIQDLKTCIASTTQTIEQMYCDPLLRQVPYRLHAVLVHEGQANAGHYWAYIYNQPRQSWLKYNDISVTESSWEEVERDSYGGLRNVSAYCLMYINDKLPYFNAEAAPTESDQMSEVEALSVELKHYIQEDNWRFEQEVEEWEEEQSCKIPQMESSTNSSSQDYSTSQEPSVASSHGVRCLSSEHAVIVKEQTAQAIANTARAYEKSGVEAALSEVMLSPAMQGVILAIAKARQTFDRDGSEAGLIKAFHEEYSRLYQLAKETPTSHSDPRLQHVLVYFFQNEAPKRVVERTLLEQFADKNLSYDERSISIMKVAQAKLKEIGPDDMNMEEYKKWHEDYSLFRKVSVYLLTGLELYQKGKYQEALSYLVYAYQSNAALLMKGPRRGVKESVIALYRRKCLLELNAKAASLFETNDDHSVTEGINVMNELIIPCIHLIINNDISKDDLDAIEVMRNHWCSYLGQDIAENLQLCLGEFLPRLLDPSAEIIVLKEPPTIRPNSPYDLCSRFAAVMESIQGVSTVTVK
USP17 inh – human USP17-like deubiquitinase inhibition | 6.5% of 47,000 active | purified USP17, Ub-rhodamine cleavage fluorescence, 3 h | inhibition, % at 50 µM | A8MUK1
USP30 block – inhibitors of human USP30 deubiquitinase; Q70CQ3; purified USP30, Ub-rhodamine cleavage fluorescence; inhibition, % at 25 µM; 5.3% of 47,000 active; AID 1645860
* = called active by the depositor; / = no result given. Shown are actives, neighbours in structure and some others; about 11% of the full set was active somewhere. Rule as the data show it: active = inhibition above about 30%; inactive = the rest.

SMILES	USP28 block	USP17 inh	USP30 block
CCCc1nc(-c2cccc(OCC(=O)Nc3ccccc3Cl)c2)no1	-20	-32	-51
COc1ccc(OC)c(CNc2nc(N3CCCC3)nc3c2cnn3C)c1	-7	8	-25
COC(=O)CC1CC2=C(C(=O)c3c(O)cccc3C2=O)C(C)O1 (configuration not stated)	40*	42*	-99
N#Cc1ccccc1NC(=O)c1cc2c(s1)-c1ccccc1S(=O)(=O)C2	88*	72*	83*
O=C(c1cccnc1)N1CCC2(CC1)COc1ccccc1S(=O)(=O)N(CC1CC1)C2	10	-8	1
COc1ccccc1CNC(=O)CCCCn1c(=O)c2ccccc2n(CC(=O)Nc2ccc(C)cc2C)c1=O	16	21	42*
COc1ccc(N2CCN(C(=O)CCCCCn3c(=O)[nH]c4ccccc4c3=O)CC2)cc1	9	8	23
Cc1cccc(C(=O)Nc2noc3nc(C)ccc23)c1	/	36*	/
O=c1c2cnc3nc(-c4cccnc4)nn3c2ccn1C1CCCCC1	-6	0	-5
CC(=O)N1CCc2cc(S(=O)(=O)Nc3c(C)cccc3C)ccc21	-1	-8	-10
CCOc1ccc(C(=O)Nc2c(C(=O)N3CCN(CC)CC3)oc3ccccc23)cc1	4	-104	16
O=c1c2cnc3nc(-c4ccncc4)nn3c2ccn1CC1CCCO1 (configuration not stated)	0	0	13
Cc1ccnc(NC(=O)c2ccn(COc3ccc(Cl)cc3)n2)c1	25	47*	72*
CNc1nc2c(c(=O)n1C)CN(C(=O)Nc1ccc(Cl)cc1)CC2	-1	-3	4
Cc1ccc2cc(CN(CC3CCCO3)C(=O)Nc3ccccc3)c(=O)[nH]c2c1 (configuration not stated)	-74	-74	-266
Cc1c(Cl)cccc1Nc1nc2c(S(=O)(=O)c3ccccc3)nnn2c2ccc(Cl)cc12	/	57*	/
Cc1nc(C2(NC(=O)Nc3ccc(Cl)cc3)CCCC2)no1	-4	-16	-9
CCOC(=O)c1cc(C#N)c(N2CCCNCC2)nc1C(F)(F)F	6	5	3
Cc1cccc(C2c3[nH]c4ccccc4c3C[C@@H]3C(=O)N(CC4CCCO4)CC(=O)N23)c1 (some centres not stated)	-39	-31	-152
O=C(CCCc1ccccc1)N1CCN(c2ccc(-c3ccc4c(c3)OCO4)nn2)CC1	19	24	30*
N#Cc1ccc(NC(=O)Nc2cccn(Cc3c(F)cccc3Cl)c2=O)cc1	41*	78*	-27
C=C[C@]1(C)C=C2C(=O)[C@]3(O)OC(=O)[C@@]4(CCCC(C)(C)[C@H]34)[C@@]2(O)CC1	24	69*	25
COc1ccc(C2c3[nH]c4ccccc4c3C[C@@H]3C(=O)N(C4CC4)CC(=O)N23)cc1OC (some centres not stated)	-97	-70	-331
COc1ccccc1NS(=O)(=O)c1ccc2oc(SCc3cn4c(C)cc(C)nc4n3)nc2c1	9	/	31*
O=C(c1ccccc1)N1C[C@H]2CCN(S(=O)(=O)c3ccc4ncsc4c3)C[C@H]21	5	1	9
SMILES	USP28 block	USP17 inh	USP30 block
Cc1ccc(CNc2cc(-n3cccn3)ncn2)cc1	31*	20	-3
O=C1CC(NC(=O)c2cc(-c3ccc(F)cc3)n[nH]2)CN1 (configuration not stated)	/	-5	/
CCn1cc(-c2nc(-c3ccccc3)no2)c(=O)c2cc(F)ccc21	-2	67*	11
CC(C)(C)C(=O)Cn1c(=O)n(Cc2ccco2)c(=O)c2ccc(C(=O)NC3CCCC3)cc21	-7	0	12
Cc1cccc(-n2nc(C)c3c2NC(=O)CC3C(=O)c2ccc3c(c2)OCO3)c1 (configuration not stated)	10	0	8
COc1ccc(CNC(=O)c2ccc(S(=O)(=O)Nc3ccccc3F)cc2)cc1	11	25	31*
CCn1cc(NC(=O)CN2CCC3(CC=CCOC3)CC2)c(C)n1	4	6	9
O=C(Nc1nc2c(s1)CCCC2C(=O)NCc1ccncc1)c1ccc2c(c1)OCO2 (configuration not stated)	38*	-15	7
COc1ccccc1N1CCN(C(=O)c2snnc2C)CC1	4	0	1
Cc1cccc(CN2C[C@@H]3[C@@H](C(=O)NCC(C)C)CCS(=O)(=O)[C@@H]3C2)c1	-16	-53	-7
O=S1(=O)CCC(S(=O)(=O)Nc2ccc(OCc3ccc(Cl)cc3)cc2)C1 (configuration not stated)	9	35*	19
CCc1nc2ccc(C(=O)Nc3nc(-c4ccc5c(c4)CCN5S(=O)(=O)c4ccccc4)c(C)s3)cc2nc1CC	15	32*	-4
COc1ccc(CN2C[C@@H](c3cccc(C)n3)[C@@]3(CCCC(=O)N3)C2)cc1CO	13	19	9
CC(C)(C)c1cc(C(=O)NC2CCCC2)nc2ccnn12	7	31*	31*
N#Cc1cccc(C(=O)Nc2cccc(Oc3ccccc3)c2)c1	16	10	4
COc1ccc(Cn2nnc(C(=O)NC(C)C)c2-n2cccc2)cc1	6	15	-81
O=C(Cn1cc(S(=O)(=O)N2CCCCC2)ccc1=O)Nc1ccccc1	12	25	8
Cc1noc(C)c1CN1CCC(NC(=O)c2ccc3c(c2)OCO3)CC1	-11	-14	-44
O=C(CSc1nnc(-c2cccc(Cl)c2)o1)N1CCCc2ccccc21	23	23	32*
CC(=O)N1CCCC(Cc2cnc(-c3ncc(C)[nH]3)cn2)C1 (configuration not stated)	4	2	8
CCc1nc2sc3c(SCC(=O)Nc4ccc(Cl)cc4Cl)ncnc3c2c2c1COC(C)(C)C2	-5	0	3
CN(C)C(=O)CN1[C@H]2CCN(Cc3ccccc3)CC[C@@H]2Oc2ccccc2S1(=O)=O	11	-11	1
CCN1C[C@H]2CCN(C(=O)c3cccnc3)CC[C@H]2S1(=O)=O	5	-4	2
O=C(c1cc2c(s1)-c1ccccc1S(=O)(=O)C2)N1CCN(c2ccccc2F)CC1	25	11	26
Cc1c(CCC(=O)N2CC[C@@]3(O)CCCC[C@H]3C2)c(=O)oc2cc(OCc3ccc(F)cc3F)ccc12	15	/	35*
SMILES	USP28 block	USP17 inh	USP30 block
COc1ccc(-c2nnc(SCC(=O)Nc3ccc(C)cc3)n2C2CCCCC2)cc1OC	15	34*	48*
COCCN1C(=O)C[C@@H]2[C@H]1CCN2C(=O)c1ccc2ccccc2n1	2	-2	4
CN1CC[C@@H]2[C@H]1C(=O)NC[C@H](CCC(=O)N1CCN(c3ccccc3)CC1)N2C	15	-23	11
Cc1ccc(NC(=O)C2=NOC3(CCNC3)C2)cc1 (configuration not stated)	12	3	23
Cc1cccc(N2CCN(C(=O)c3cc(=O)n(C)c4c3c(=O)n(C)c(=O)n4C)CC2)c1C	3	3	0
O=S(=O)(Nc1cccn2cnnc12)c1ccc2c(c1)CCC2	7	8	-22
